From PubChem BioAssay (NCI) come the findings set out here.

Experiment in all cases: NCI-60 one-dose screen, 48 h (100 = growth as untreated, 0 = no growth, -100 = all killed)
Conditions in all cases: 10 µM unless noted

Experiment [1] concerns NCI-H23 lung.
In experiment [2] the test system is NCI-H226 lung.
In experiment [3] the test system is NCI-H322M lung.
Experiment [4] relates to HOP-62 NSCLC.
Experiment [5] has as its system NCI-H460 lung.
Experiment [6] relates to HOP-92 NSCLC.
In experiment [7] the test system is NCI-H522 lung.
For experiment [8], the system named is A549/ATCC NSCLC.
Experiment [9] deals with 786-0 renal.
In experiment [10] the test system is DU-145 prostate.
The subject of experiment [11] is K-562 leukemia.
In experiment [12] the test system is MALME-3M melanoma.
Experiment [13] concerns MDA-MB-231 breast.
The subject of experiment [14] is RXF 393 renal.
Experiment [15] concerns SF-268 CNS.
The subject of experiment [16] is SF-295 CNS.
Experiment [17] relates to SF-539 CNS.
The subject of experiment [18] is UACC-257 melanoma.
Experiment [19] concerns M14 melanoma.

This is part of a sample that, as a whole, favours compounds with a hit. Of some 83,000 tested, about 20% had one in any assay.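 Note: values are percent growth. 100 is the growth of untreated cells, values between 100 and 0 indicate rising inhibition; between -100 and 0 indicates cell death.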 A number with no mark means an inactive call. Calls of active or inactive are those of the source. How the source made its calls: active means growth percent below 10; inactive means the rest.

As to `Cl.Fc1c[c-]c(-c2ccccn2)c(F)c1.[Pt].c1ccc([PH+](C[PH+](c2ccccc2)c2ccccc2)c2ccccc2)cc1`, the growth in experiment [1] is -78.1% (active); in experiment [2], -65.9% (active); in [3], -98.3% (active); in [4] it was -55.4% (active); in experiment [5], -63.5% (active); in experiment [6], -74.2% (active). In addition, the growth in experiment [7] was -60.1% (active); in experiment [8], -58.5% (active); in [9], -68.1% (active); in experiment [10], -94.8% (active); in experiment [11], -18.5% (active); in experiment [12], -92.9% (active). Further, the growth in experiment [13] was -83.8% (active); in experiment [14], -91.6% (active); in experiment [15], -70% (active); in experiment [16], -87.6% (active); in [17], -86.4% (active); in experiment [18], -48.6% (active). Besides, in [19], the growth is -87.1% (active).

For `CCc1cc(Cc2cc(CC)cc(C(C)(C)C)c2O)c(O)c(C(C)(C)C)c1`, the growth was 17.5% in experiment [1]; 48.6% in experiment [2]; 50% in [3]; 34.7% in [4]; 4.34% (active) in experiment [5]; -22.6% (active) in experiment [6]. Moreover, the growth in [7] was 22.2%; in [8], 23.8%; in [9], 23.6%; in [10], 43.1%; in experiment [11] it was 8.51% (active); in [12], 19.5%. The growth in experiment [13] is 13.8%; in experiment [14], 5.58% (active); in experiment [15], 37.6%; in experiment [16], -2.11% (active); in experiment [17], 39.6%; in [18] it was 46.7%.

Regarding `COc1cc(C(=O)/C=C/c2c(C(F)(F)F)nc3ccccn23)cc(OC)c1OC`, the growth in experiment [1] is -50.3% (active); in [2] it was -25.5% (active); in [3] it was 8.14% (active); in experiment [4], -26.9% (active); in [5], -44.4% (active); in [6], 2.54% (active). The growth in experiment [7] was -51.4% (active); in experiment [8], 9.73% (active); in [9] it was -60.9% (active); in [10], -25.8% (active); in [11] it was -9.61% (active); in experiment [12] it was 7.53% (active). Also, the growth in experiment [13] is 13.9%; in experiment [14], -68.8% (active); in [15], -36.1% (active); in [16], -14.9% (active); in [17], -92.8% (active); in [18], -9.93% (active).

Regarding `Cc1c2c(cn1Cc1ccccc1)CCc1cn[nH]c1-2`, the growth is 89.2% in [1]; 101% in [2]; 106% in experiment [3]; 89.1% in experiment [4]; 101% in experiment [5]; 70.1% in experiment [6]. The growth was 97.5% in experiment [7]; 99.3% in experiment [8]; 98.1% in experiment [9]; 117% in experiment [10]; 51.8% in experiment [11]; 105% in [12]. Also, the growth in experiment [13] was 89.3%; in experiment [14] it was 87.6%; in experiment [15] it was 89.6%; in experiment [16] it was 81.5%; in experiment [17] it was 92.7%; in [18], 107%.

On to `Cc1cc(N2CCCCC2)nc(N(CCNc2ccnc3cc(Cl)ccc23)Cc2ccccn2)n1`, for which the growth in experiment [1] is 53.7%; in experiment [2], 63.5%; in experiment [3], 68.8%; in experiment [4], 55.6%; in experiment [5], 41.5%; in experiment [6], 30.6%. The growth was 56.3% in experiment [7]; 53.9% in experiment [8]; 45.3% in [9]; 61.9% in experiment [10]; 7.83% (active) in [11]; 74.1% in experiment [12]. Also, the growth is 49.6% in [13]; 30.7% in [14]; 71.8% in experiment [15]; 21.5% in experiment [16]; 39.2% in experiment [17]; 66.9% in experiment [18]. Further, in experiment [19], the growth was 45%.

With `O=C(CCl)N1c2cccc3cccc(c23)N(C(=O)CCl)C1c1cn(-c2ccccc2)nc1-c1cccc([N+](=O)[O-])c1`, the growth in [1] is 90.1%; in [2], 98.8%; in experiment [3], 104%; in experiment [4], 94.5%; in [5], 103%; in experiment [6], 117%. In addition, the growth is 77.1% in [7]; 107% in experiment [8]; 95.5% in experiment [9]; 98% in [10]; 33.3% in experiment [11]; 108% in experiment [12]. Moreover, the growth in experiment [13] was 85.7%; in experiment [14], 99.9%; in [15], 99.4%; in experiment [16] it was 103%; in experiment [17], 96.5%; in experiment [18] it was 103%. In addition, the growth in experiment [19] was 84.8%.

For `OCCCCc1nccc2c1[nH]c1ccccc12`, the growth in experiment [1] was 98.8%; in [2] it was 90.7%; in experiment [3] it was 88.9%; in experiment [4] it was 95.3%; in experiment [5] it was 104%; in experiment [6], 104%. The growth in experiment [7] was 117%; in [8], 72.6%; in [9], 102%; in experiment [10] it was 114%; in experiment [11] it was 79.8%; in [12], 115%. The growth in experiment [13] is 94.8%; in experiment [14], 65.7%; in experiment [15], 105%; in experiment [16], 102%; in [17], 90.8%; in experiment [18] it was 113%. Moreover, in experiment [19], the growth was 102%.

On to `O=C(Nc1ccccc1Cl)OCCN1CCOCC1`, for which the growth is 99.7% in [1]; 99% in experiment [2]; 98.7% in experiment [3]; 106% in [4]; 109% in experiment [5]; 85.6% in experiment [6]. The growth in [7] is 64.5%; in experiment [8], 98.5%; in experiment [9], 88.7%; in [10] it was 109%; in [11], 90.6%; in experiment [12] it was 114%. In addition, the growth in experiment [13] is 111%; in [14], 114%; in [15] it was 107%; in experiment [16], 103%; in [17] it was 105%; in experiment [18] it was 105%. Moreover, the growth in experiment [19] is 90.7%.
